Candida biofilm: kills Candida albicans biofilms. C. albicans biofilm + clotrimazole, Alamar Blue. inhibition, % at 6 µM. 85,000 compounds, 0.14% hits;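 active means inhibition above 20%; inactive means inhibition below 20%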;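 further: preformed 24 hr biofilms exposed to compound for 48 hr; 0% = biofilm without compound and 100% = blank killed by clotrimazole plus chlorhexidine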
ERa coact inh: blocks coactivator binding to human estrogen receptor alpha; P03372; TR-FRET ER-alpha LBD / SRC-1 peptide, estradiol-bound; inhibition, % at 25.6 µM; 86,000 compounds, 1.7% hits; AID 629; in the data active means inhibition above about 50%;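 further: 0% = receptor plus peptide control and 100% = peptide only without receptor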
Target sequence (P03372 whole entry, looked up, the tested form may be a part): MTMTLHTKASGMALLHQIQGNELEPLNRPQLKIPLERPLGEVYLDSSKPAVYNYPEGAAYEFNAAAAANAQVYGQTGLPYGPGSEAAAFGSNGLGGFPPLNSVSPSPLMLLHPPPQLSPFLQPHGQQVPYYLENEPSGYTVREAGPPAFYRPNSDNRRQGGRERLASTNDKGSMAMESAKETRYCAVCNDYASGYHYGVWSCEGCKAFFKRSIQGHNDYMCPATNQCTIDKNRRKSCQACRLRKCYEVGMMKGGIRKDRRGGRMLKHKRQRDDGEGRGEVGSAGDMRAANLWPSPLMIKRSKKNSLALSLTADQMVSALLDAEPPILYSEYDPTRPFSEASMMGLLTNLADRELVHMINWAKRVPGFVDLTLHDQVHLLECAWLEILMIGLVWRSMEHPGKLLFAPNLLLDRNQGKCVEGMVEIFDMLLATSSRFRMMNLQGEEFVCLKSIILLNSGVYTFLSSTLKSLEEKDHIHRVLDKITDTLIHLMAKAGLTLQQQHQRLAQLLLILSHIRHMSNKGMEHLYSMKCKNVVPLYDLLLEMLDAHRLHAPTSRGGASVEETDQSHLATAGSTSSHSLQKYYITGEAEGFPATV
ERb coact inh: ER-beta (human) coactivator binding inhibition. inhibition, % at 25.6 µM. 86,000 compounds, 1.3% hits. AID 633. TR-FRET ER-beta LBD / SRC1-Cy5 peptide binding; receptor agonist-loaded with 1 µM estradiol. Q92731;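 active means compounds whose percent inhibition of the receptor-coactivator binding signal exceeds about 50% in the single-dose screen, limit read from the data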;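 further: 0% = receptor plus peptide wells without compound and 100% = peptide-only wells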
ERa coact pot: enhances coactivator binding to human estrogen receptor alpha | P03372 | TR-FRET ERalpha-LBD/SRC-Cy5 coactivator binding, 2 h; 100 = basal binding, no effect | coactivator binding (% of control), % at 25.6 µM | 86,000 compounds, 1.3% hits; in the data active means activity above about 200%;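 further: binding measured in presence of low estradiol as agonist stimulus; 0% = peptide alone without receptor and 100% = receptor with peptide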
Smad3 FoxH1 inh: blocks human Smad3 binding to FoxH1 peptide; TR-FRET Smad3/Dy647-FoxH1 peptide binding, europium anti-His; 88,000 compounds, 0.29% hits; inhibition, % at 25 µM;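 active means compounds that reduce the energy-transfer binding signal between the protein and its labelled peptide by more than half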;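 further: 0% = Smad3 plus labelled peptide maximal FRET and 100% = peptide-only background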
Active calls of the source: *; . = no result shown; + = active, no number; [ ] = another dose, or the depositor's remark. The list is not random: actives were taken first. Their share in the collection is about 3.6%.

SMILES	Candida biofilm	ERa coact inh	ERb coact inh	ERa coact pot	Smad3 FoxH1 inh
NC(=O)C1(N2CCCCC2)CCN(C(=O)NC2CCCCC2)CC1	-2.5	5.7	-4.4	109.7	-17.2
COCCn1c(-c2ccc(-c3ccccc3Cl)o2)nc2c1c(=O)[nH]c(=O)n2CC(C)C	5.4	7.7	9.2	208.4*	17.4
O=C1c2ccsc2SCCN1Cc1ccc(Cl)cc1	12.1	15.5	55.9*[fluorescence artefact?]	76.3	-18.1
O=C(COC(=O)c1ccccc1NC(=O)c1ccco1)NCCC1=CCCCC1	0.4	-4.6	98.4*[fluorescence artefact?]	112.2	-3.0
Cc1cccc(S(=O)(=O)N(CC(=O)Nc2ccccc2C)Cc2ccco2)c1	38.5*	-2.0	-7.1	97.1	4.8
COC(=O)c1cc2c(=O)n3ccccc3nc2n(Cc2cccnc2)c1=N	7.3	-8.8	6.1	105.0	11.0
COC(=O)CSc1nc2cc(C)cc(C)c2cc1C#N	2.6	0.6	10.1	210.2*	-10.7
O=c1c2c3nc4ccccc4nc3n(-c3ccc4c(c3)OCCO4)c2ncn1CC1CCCO1 (centres undefined)	5.2	68.8*	39.2	41.6	10.2
Oc1cccc2ccc(SSc3ccc4cccc(O)c4n3)nc12	.	.	.	.	60.0*
Cc1ccc(-c2noc(CSc3nnc(Cc4ccccc4)n3-c3cccc(C)c3)n2)cc1	-2.2	-4.7	-0.4	75.7	20.0
COc1ccc(OCc2nn3c(-c4ccco4)nnc3s2)cc1	2.1	23.9	32.0	98.8	8.4
CCOc1ccc(S(=O)(=O)N2CCN(c3ccccc3F)CC2)c2cccnc12	3.2	.	.	.	.
Clc1ccc(-c2nnc3sc(Cc4cccs4)nn23)c(Cl)c1	3.1	26.2	6.6	89.8	-7.7
Cc1cc(C)c2nc(SCC(=O)N3CCCCC3)c(C#N)cc2c1	7.1	-5.8	17.1	181.3	19.8
C=C(C)CSc1nc2c(cc1C#N)CCC2	6.5	4.1	99.2*[fluorescence artefact?]	125.2	19.1
Brc1ccc2[nH]c3c(N4CCc5ccccc5C4)ncnc3c2c1	-1.5	13.1	2.9	494.5*[fluorescence artefact?]	6.6
CC(C)C(O)P(=O)(OCc1ccccc1)c1ccc(N(C)C)cc1 (centres undefined)	-6.4	51.6*[fluorescence artefact?]	15.6	51.3	-4.8
CN(C)S(=O)(=O)N1CCN(C(=O)c2cccs2)CC1	-1.4	-1.7	9.8	119.0	0.7
O=CNC(Cc1ccccc1)C(=O)O (centres undefined)	2.6	-8.8	2.5	100.1	-12.5
O=C1CCC(=O)N1c1ccccc1-c1ccccc1	1.9	-4.1	0.2	117.5	-0.1
CSC(=[SH+])[N-]N=C(c1ccccn1)c1ccccn1.[Cu][Br]	.	.	.	.	8.4
CN1CC2(C)CN(C(c3ccccc3)c3ccccc3)CC(C)(C1)C2O (centres undefined)	8.8	44.4	57.1*	84.3	-2.0
CCOC(=O)c1oc2cccc(OCC(O)CNC(C)C)c2c1C (centres undefined)	-5.8	7.3	0.3	121.7	3.5
Cc1cc(C(=O)CSc2nc3ccccc3c(=O)n2C)c(C)n1Cc1ccc2c(c1)OCO2	0.2	-23.2	-7.0	+[fluorescence artefact?]	-241.3
Cc1ccc(S(=O)(=O)NCC(=O)N(CC(=O)NCC2CCCO2)Cc2ccccc2)cc1 (centres undefined)	20.2*	-1.1	-1.7	114.1	4.6
SMILES	Candida biofilm	ERa coact inh	ERb coact inh	ERa coact pot	Smad3 FoxH1 inh
Cc1ccc2c(c1)c1cccc3c1n2CCN3CCC(N)=O	11.3	10.6	60.2*[fluorescence artefact?]	71.8	-0.7
c1coc(-c2nn3c(-c4ccco4)nnc3s2)c1	8.7	57.7*[fluorescence artefact?]	55.4*	76.4	7.0
CCc1cc2c(NCC3CCCO3)nc(C)nc2s1 (centres undefined)	9.6	-7.2	-3.1	112.1	3.2
Cn1c(CSc2nc3ccccc3s2)nnc1SCC(=O)NCc1cccnc1	2.8	-6.6	1.2	107.5	-4.3
CCO[P@]1(=O)OC[C@@H]2O[C@H](n3cnc4c(N)ncnc43)[C@H](O)[C@H]2O1	.	.	.	.	-7.7
COc1ccc(NS(=O)(=O)c2ccc3c(c2)Cc2ccccc2-3)cn1	2.9	-20.1	-21.0	86.4	4.7
Nc1nc(Nc2ccccc2Br)nc(C(F)(F)F)n1	5.2	-5.0	-6.5	106.1	0.0
NC(N)=N/N=C(/c1ccc(Cl)cc1)C1CC1	.	.	.	.	-11.8
Cc1ccc(NC(=O)CSc2nnc(Cn3c(=O)sc4ccccc43)n2C)cc1Cl	11.2	38.1	35.3	360.2*	4.2
COc1ccc(CC(=O)Nc2cc(C)c3c(=O)oc4ccccc4c3n2)cc1	17.7	37.7	52.6*[fluorescence artefact?]	243.3*	-3.9
CCOc1ccc(CC2S/C(=N/c3ccccn3)NC2=O)cc1 (centres undefined)	1.4	-56.7	-24.7	331.1*	-0.1
Oc1ccc(Nc2nc3ccccc3nc2Nc2ccc(O)cc2)cc1	0.9	73.4*[fluorescence artefact?]	83.2*[fluorescence artefact?]	13.7	18.8
O=C(O)Cc1ccc(NC(=O)C2CC=CCC2C(=O)O)cc1 (centres undefined)	5.5	-18.3	-21.3	233.9*	15.2
Cc1ccc(-n2nnnc2SCC(=O)Nc2cccc(NC(=O)c3ccco3)c2)cc1C	2.4	79.4*	34.8	122.8	6.3
COc1ccc(-c2nnc(SCC(=O)NC(=O)NCc3ccccc3)o2)cc1	3.7	20.9	8.0	312.5*[fluorescence artefact?]	-26.0
CSCC[C@H](NC(=O)c1nn(C)c(=O)c2ccccc12)c1nc2ccccc2[nH]1	6.1	6.3	-3.1	100.5	-1.8
Cc1ccc(-n2c(SCn3nnc4ccccc4c3=O)nnc2-c2cccnc2)c(C)c1	1.0	86.9*[fluorescence artefact?]	48.2	35.6	15.5
Cc1ccc(-c2noc(CSc3nnnn3C3CCCCC3)n2)cc1	9.9	1.4	10.6	106.3	0.9
Cc1nc2ccccc2c2oc(C(=O)NCc3ccccn3)cc12	-4.0	2.1	0.3	123.5	-2.5
Cc1ccc(C(=O)C2(C)C3c4cc(Br)ccc4OC(=O)C32C(=O)c2ccco2)cc1 (centres undefined)	0.9	-4.7	-3.4	91.1	16.3
Cc1ccccc1-c1nnc(SCC(=O)Nc2cccc(C)c2C)o1	-7.4	-4.8	5.9	124.2	-30.9
COC(=O)c1ccc(N2CCN(C)CC2)c(NC(=O)c2cc3ccccc3o2)c1	5.3	-1.4	-4.2	120.5	12.9
Cc1ccc(C(=O)c2sc3nsc(C)c3c2N)cc1	-0.4	5.3	10.1	83.8	1.1
O=S(=O)(O)c1nc2ccccc2n1Cc1ccccc1	8.2	-0.2	62.9*	100.1	12.2
O=C(CSc1ncn(-c2ccccc2)n1)Nc1nc2ccccc2s1	8.7	5.5	14.5	66.9	-6.3
Cc1cc(NC(=O)c2ccc(S(=O)(=O)N3CCCC3)cc2)nc2c1c(=O)oc1ccccc12	-2.1	3.9	-1.5	131.6	-16.9
OCCNc1ncnc2c1ncn2[C@H]1O[C@@H](CO)[C@H](O)[C@H]1O	.	.	.	.	25.5
Cc1ccc(Cl)cc1NC(=O)Cn1cc2c(n1)CCCC2	8.9	-9.6	-10.6	124.4	-4.7
O=C(CSc1nc2ccccc2o1)NC(=O)NCc1ccccc1	9.8	3.6	-0.3	81.5	16.1
Cc1ccccc1OCC(=O)N(Cc1nc(-c2ccccc2)no1)C(C)C	3.2	-2.4	-6.0	323.1*[fluorescence artefact?]	-11.9

High-throughput results from PubChem.
